According to the supplement of paper PMC6555819:

Tested on: VDR:RXRa (NR concentration 270 nM, RXRa partner concentration 90 nM)
Assay: PBM binding z-score (relative to random genomic background probes); higher = stronger binding; sequences stand for … in GC…GCGATTGACAGCGTAGAATGAAGG
Procedure: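 Protein-binding microarray (Agilent 4x180K custom design, double-stranded 60-nt probes: 5' GC cap, 34-nt variable region, 24-nt constant primer region; full probe sequence given). Purified or IVT nuclear receptor:RXRα heterodimers (3:1 NR:RXRα, mostly 270:90 nM) or homodimers were incubated for 1 h in PBS with 2% milk and no ligand, then detected with Alexa488 antibodies. Fluorescence from o1-orientation probes (~5 replicates averaged) was converted to z-scores against 500 random hg19 background probes. Variable regions are seed direct-repeat (DR0–DR5) sites, all their single-nucleotide variants and half-site ablations.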

Sequence | PBM binding z-score
ATCTCTAGGTAACAAGTTCAGGGAAAGAGAGGAC | 2.25
CTCGAAAGGTCGGTTGAGGTTAGTATACGGATAA | 3.58
TCTAGTTGGTCAAACGTCACACACTCGAAATGCG | 0.811
TCATATAGGTAAAAGGTGATAGTCGGTGTGGTAA | 1.13
TGAATGAGGTTAAACATCAGGGAACGTGGCGTCG | 1.87
CCTAGCAGGCCAATCAGGGTCACTCAAGGCTTGA | 3.66
TTACCAAGGTGAGCTGACGTCGTTGATCCAACTC | -0.477
AGAATGAGGTAAAGATCAGGGAAACAGAATACAT | 0.0577
ATCTCTAGGTAACCTAGTTCAGTGAATGCCGAAC | 1.96
CGAAGTAGGTCATTGACAGGACAGTGAATAGTAA | 2.62
GCTAGCTGGCCATTTGGGTCACTCAATGACGGGC | -0.155
CAAACTAGGTCAAGGTCACAGTCGGTTTGTGCCA | 5.06
TCGAGTAGGTTAGGGGCATGCAGAATGGCGTCGA | 0.195
CAAACTAGGTCACCGGATGGTCAAAGTCCGCATG | 2.78
TAGCCTAGGTAATTCAGGGGCCAGTATAGAAAGC | -0.417
CCAGACAGGTGCGAAGGTAACTCAGCCTCGATTA | -0.435
GCTAGCCGGCCATTTGGGTCACTCAATGACGGGC | 0.203
CCTTACGGGTCGAGGTTATAGCACGGGTGGTACG | 1.25
ACTAGCAGGCCAAGTTTGGGTCACTCAGACAAAG | 0.43
TCTTGTAGAGCAACAGGAGGTTAAGAAAGATCGA | 0.0425

Sequence | PBM binding z-score
CTAGACAGGTGAGAAGGTAACTCAGCCTCGATTA | -0.342
ATCTCTAGGTAAGACTCAGATCAGTGAAGAACGC | 0.238
CCGACTGGGGTAAGGTTACCATAACGCACAGCCA | 0.525
TTACCAAGGTGAGAGGTCGTTGATGCACGCCTTG | 2.25
ACTAGCAGGCCAAGTTTGGGGCACTCAAACAAAG | -0.558
TCATATAGGTACAGGTGAAAGTCGAACGATATGA | 0.846
ACTAGCATGCCAAGGGTCACTCAAGATTAGTCCG | 2.93
ACAGACAGGTGATGAAGGTAACTCGGGCTATCAT | 0.101
CGAACTAGGTCATTGAAAGGACAGTGAATAGTAA | 2.36
CCTCGGAGGCCAGAAGGTCAGAGCTGTCCGCTTT | 0.72
AGAACGAGGGCAATGAGTTAATAGCACGGGTGGC | 4.04
TCTTATAGGTAAAAGGTGAAAGTCGGTGTGGTAA | 1.66
ACTATTAGTTGTGACGAGGGCAACCGATAGGTTG | 0.506
CCTCCAAGGTCAGAGAGGTCAGTGAATGCCGAGT | 7.22
CCTAGCAGGCCAGTGTCACTCAAGCATTTCGCTT | -0.398
CCCACTGGGCCAAAAAGGTCATTGATGCCGATAA | 4.94
GCAGACAGGTGAAACGCAGGTGACTCAGGGTGGC | -0.335
CCTGCTAGGTCAGGGTCAGCTAATCTACAGTATG | 2.86
ATATGTAGATTAAGGGTCATTCAGGTTGGTTCGC | 5.22
CGAACTAGGTCCTCCAGGACAGTGAATACATTGA | -0.247
